The list is not random: actives were taken first. Their share in the collection is about 12%.
RORg inh = inhibitors of mouse ROR gamma transcriptional activity. hit rate 5.4% among 310,000. P51450. AID 2551. Drosophila S2 Gal4-RORgamma UAS-luciferase reporter, 20 h. Potency, µM (top dose mostly 53.6 µM), for the others: at the top dose activity change, negative = inhibition, actives largely listed as inhibitors; also: nearly all actives have a fitted effect of over 60% in size
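Using a luciferase readout, inhibitors were identified by reduced reporter activity in Drosophila cells coexpressing a copper-inducible Gal4–ROR gamma fusion and UAS-driven Photinus luciferase, incubated 20 hr after 700 uM copper sulfate.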
Sfp inh = Sfp phosphopantetheinyl transferase inhibition | Biochemical Sfp PPTase activity, qHTS | Potency, µM, for inactives: largest response in the series, negative = inhibition, most hits filed as inhibitors | hit rate 3.5% among 310,000 | AID 1490;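 also: the enzyme is Sfp with the accession as filed and its product quenches rhodamine fluorescence; 0% = enzyme reaction without inhibitor and -100% = no enzyme wells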
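With Hepes-Na pH 7.6 buffer containing 10 mM MgCl2, Sfp (15 nM) modified BHQ-2-YbbR (12.5 uM) using rhodamine-CoA (5 uM). Two reads 30 minutes apart at 525/598 nm yielded each well's rate.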
ALDH1A1 block = blocks purified human ALDH1A1 activity | AID 1030 | P00352 | Potency, µM (top dose mostly 75.3 µM), without a hit: at the top dose activity, negative = inhibition, most hits filed as inhibitors | Purified ALDH1A1, NADH fluorescence, propionaldehyde substrate | hit rate 7.3% among 220,000; active = well fitted inhibition curve with a large enough effect, not every such curve was filed as active; inconclusive = small, poorly fitted or top-dose-only effect, or another doubt; inactive = no such curve, though single readings can be large or run the other way;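 also: plate controls were no enzyme wells and a reference inhibitor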
Target sequence (P00352 whole entry, looked up): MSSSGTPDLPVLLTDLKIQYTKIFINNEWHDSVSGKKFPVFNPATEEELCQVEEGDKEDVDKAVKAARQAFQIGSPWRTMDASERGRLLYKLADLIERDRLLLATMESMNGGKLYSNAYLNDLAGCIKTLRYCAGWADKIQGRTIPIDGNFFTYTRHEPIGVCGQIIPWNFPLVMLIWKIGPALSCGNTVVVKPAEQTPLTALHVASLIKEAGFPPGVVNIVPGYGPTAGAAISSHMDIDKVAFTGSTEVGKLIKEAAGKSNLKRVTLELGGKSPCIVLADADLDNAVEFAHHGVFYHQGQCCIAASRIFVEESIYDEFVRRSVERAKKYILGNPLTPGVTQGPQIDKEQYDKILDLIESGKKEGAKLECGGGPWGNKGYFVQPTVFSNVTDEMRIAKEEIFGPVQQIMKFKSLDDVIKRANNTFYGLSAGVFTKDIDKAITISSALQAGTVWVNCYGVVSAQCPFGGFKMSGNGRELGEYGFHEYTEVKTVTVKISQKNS
Gal4-VP16 FLuc = inhibits Gal4-VP16 luciferase reporter, ROR gamma counter-screen. hit rate 3.5% among 310,000. AID 2546. Potency, µM (highest dose often 53.6 µM), for the others: at the top dose activity, negative = inhibition, hits mostly inhibitors. Drosophila S2 Gal4-VP16 UAS-luciferase, luminescence, 20 h;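 also: Gal4-VP16 expression switched on by copper sulfate through the metallothionein promoter; nearly all actives have a fitted effect of over 50% in size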
PLK1 PBD block = inhibitors of human PLK1 polo-box domain binding; Plk1 PBD binding of FITC phosphopeptide, fluorescence polarization; P53350; Potency, µM, for inactives: max response, negative = inhibition, hits mostly inhibitors; AID 720504; hit rate 2.8% among 360,000; also: series mostly up to about 57 µM; nearly all actives have a fitted effect of over 65% in size
Active calls of the source: *; u = inconclusive; x = not tested or not shown; ! = a repeat was not active; [ ] = another dose, or the depositor's remark. Unless noted, calls follow the shape of the dose curve; as a rule, active = well fitted curve in the direction sought with a large enough effect; inconclusive = small, poorly fitted or top-dose-only effect, or another doubt; inactive = no such curve, though single readings can be large; an effect the other way counts as inactive or inconclusive. Unless noted, % is scaled to controls: 0 for no effect and ±100 for the full control effect; potency is read from the fitted curve at half-maximal effect.

SMILES | RORg inh | Sfp inh | ALDH1A1 block | Gal4-VP16 FLuc | PLK1 PBD block
Cc1ccc(NC(=S)Nc2cccc3cnccc23)cc1C | u | 39.8µM* | 2.51µM* | 3.16µM* | 26.7µM*
CCCn1c(COc2ccccc2)nc2ccccc21 | 12.6µM* | 15.8% | x | 0.1% | -15.0%
FC(F)(F)c1ccccc1NC(=S)N1CCCCCC1 | u | 4.2% | x | -6.7% | -8.9%
Cc1nc(NCc2ccccc2)c2nc(-c3ccccc3)n(CCCN3CCOCC3)c2n1 | -29.1% | 9.4% | u | -5.8% | x
COc1cc(/C=N\NC(=O)CC(=O)NCCc2ccccc2)ccc1O | 0.8% | 12.8% | 2.8% | -24.8% | -3.4%
CCCCc1ccc(NC(=S)NCc2ccccc2OC)cc1 | 2µM* | 8.6% | -15.5% | -29.9%[10 µM] | -0.8%
Cc1cc(/C=C2\SC(=Nc3ccccc3)NC2=O)c(C)n1-c1ccc(S(N)(=O)=O)cc1 | u | -8.1% | 28.2µM* | -2.4% | 0.8%
CCN1C(=NCc2cc(OC)c(OC)c(OC)c2)N[C@@H](c2cccc(F)c2)C(C(=O)OC)=C1C | 17.2% | 2.2% | x | -15.7% | x
O=C(CCNc1cccc(F)c1)c1cccc([N+](=O)[O-])c1 | u | 20.1% | 0.631µM* | 25.1% | u
Cn1cccc1/C=N/NC(=O)Cn1cnc2ccccc21 | 8.91µM* | -1.7% | -8.6% | u | 4.0%
O=C(CSc1n[nH]c(=O)n1Cc1ccccc1)Nc1ccc(F)c(F)c1F | u | u | x | u | -12.2%
C[C@@H]1CN([C@H](C)CO)C(=O)c2cc(Br)cnc2O[C@H]1CN(C)C(=O)Cc1ccccc1 | x | x | x | x | -1.3%
COc1cc(OC)cc(-c2nnc3n2N=C(c2c(OC)cccc2OC)CS3)c1 | 33.6% | -19.6% | x | 26.1% | x
O=C(c1cccc(NC2=NC3CS(=O)(=O)CC3S2)c1)N1CCN(c2cccc(Cl)c2)CC1 (stereo not drawn) | 23.5% | 0.6% | x | -4.4% | -6.2%
C=CCNc1nc(Nc2ccc(OC)c(OC)c2)c2sc(-c3ccccc3)cc2n1 | x | x | x | x | 1.3%
CCN(CC)c1ccc(C(=O)N/N=C(\C)c2ccc(O)cc2)cc1 | -32.5% | -5.9% | 25.1µM* | -5.9% | -2.8%
c1ncc(CCCC2CCNCC2)[nH]1 | 0.7% | 27.2% | x | 12.6% | x
COC(=O)c1ccc(C(=O)Nc2ccc3nc(-c4cccnc4)[nH]c3c2)cc1 | 30.0% | 13.9% | 11.4% | -8.7% | -7.1%
CCOC(=O)C1(C)CCCCCN1C(=O)c1ccc(SC(F)(F)F)cc1 (stereo not drawn) | x | x | x | x | -8.7%
C=CC[C@@H]1C=C[C@@H](O/N=C\[C@@H](OC)[C@H](C)/C=C\CC(=O)OC)[C@@H](CO)O1 | 1.1%[10 µM] | 6.7% | 2.0%[13.5 µM] | 2.0%[10 µM] | x
CC(C)Cc1nnc(NC(=O)CCC(=O)N2CCN(Cc3ccc(Cl)cc3)CC2)s1 | u | 8.7% | x | -21.2% | -20.0%
COc1cc(/C=C2\NC(=S)N(C)C2=O)ccc1OCc1cccc(F)c1 | u | -3.0% | x | u | 3.9%
CC(C)c1nnc(SCC(=O)NCCC2=CCCCC2)n1N | 14.6% | u | 20µM* | 11.7% | 10.6µM*
CCC(C(=O)Nc1c(C)cccc1C)n1c(-c2ccc(=O)[nH]c2)nc2ccccc21 (stereo not drawn) | x | x | x | x | -6.9%
Cc1ccc(-c2nnc3sc(C4COc5ccccc5O4)nn23)cc1 (stereo not drawn) | -3.5% | 0.5% | u | -0.9% | -10.4%
SMILES | RORg inh | Sfp inh | ALDH1A1 block | Gal4-VP16 FLuc | PLK1 PBD block
COc1ccc(-c2c(C)[nH]n3c(=O)c(Cc4ccccc4)c(C)nc23)cc1OC | 3.55µM* | 1.2% | -3.9% | u | -1.7%
CN=C(NC#N)NCCSC[C@H]1N=CN=C1C | 1.8%[16.9 µM] | -4.2% | 5.0%[20.9 µM] | -10.9%[17 µM] | x
O=C(Cc1ccc(F)cc1)OCC(=O)c1cc2ccccc2o1 | 7.3% | -12.0% | u | -5.2% | -10.6%
Cc1oc(C(C)(C)C)cc1C(=O)NC(Cc1ccccc1)C(=O)O (stereo not drawn) | 17.9% | 19.6% | 10.4% | 9.4% | -7.6%
O=C(CN(Cc1ccc(Br)cc1)S(=O)(=O)c1ccccc1)NCc1cccnc1 | 2.4% | 1.3% | x | -3.8% | -14.4%
O=C(CCN1C(=O)/C(=C/C=C/c2ccccc2)SC1=S)Nc1nccs1 | -30.6% | -2.7% | 2.5% | -5.9% | -10.5%
C(=N\Nc1ccccc1)/c1ccc(N2CCOCC2)cc1 | 0.5% | -1.5% | 6.31µM* | -5.3% | -4.8%
O=C(Nc1cccc(F)c1)N1CCCC2(CCNCC2)C1 | 0.4% | -3.9% | 16.0% | -0.8% | x
CCOC(=O)C(C)Sc1nc(-c2ccccn2)ncc1OC (stereo not drawn) | 7.08µM* | 35.5µM* | u | u | u
CCOC(=O)N1CCC(N2CCN(Cc3ccc(C)o3)C(CCO)C2)CC1 (stereo not drawn) | 1.8% | 22.0% | 1.5% | 2.3% | 15µM*
N#Cc1cn(CCOc2ccccc2F)c2ccccc12 | 37.8% | -5.4% | u | -14.5% | 0.9%
C#CCOCCOCCOCCNc1nc(N2CCN(C(=O)[C@H](Cc3cc4ccccc4[nH]3)n3cc([C@@H](N)Cc4ccc(O)cc4)nn3)CC2)nc(N2CCN(C(=O)[C@H](Cc3cc4ccccc4[nH]3)n3cc([C@@H](N)CC(C)C)nn3)CC2)n1 | -0.6% | 56.2µM* | x | -13.7% | -9.5%
COc1ccc(C2N(c3cc(Cl)ccc3OC)C(=O)C3CCCN32)cc1 (stereo not drawn) | -5.1% | -21.1% | 10µM* | -7.2% | -10.2%
CCCCC(=O)Nc1ncc2c(n1)CC(C)(C)CC2=O | 17.0% | 18.9% | -3.7% | 19.1% | -8.1%
Cc1cc(C)c2nc(SCC(=O)Nc3ccccc3N3CCOCC3)c(C#N)cc2c1 | x | x | x | x | 29.9µM*
CNC(=S)NNC(=O)c1cc(-c2cccnc2)nc2ccccc12 | 7.08µM* | 13.7% | x | 15.8µM* | -0.6%
O=C(NCc1ccccc1)C(c1ccccc1)n1c(C2CC2)nc2ccccc21 (stereo not drawn) | x | x | x | x | -3.3%
NC(=O)C1(N2CCCCC2)CCN(C(=O)c2ccc(-n3cnnn3)cc2)CC1 | 16.0% | -1.2% | 8.1% | 0.5% | 26.7µM*
CC(C)c1ccc(CN(C(=O)C2COc3ccccc3O2)C2CCS(=O)(=O)C2)cc1 (stereo not drawn) | u | -9.3% | u | -2.2% | -5.8%
NNC(=S)Nc1c(F)cc(F)cc1Br | 3.98µM* | 79.4µM* | x | u | -12.0%
CCCCOc1ccc(C(=S)N2CCC(C(N)=O)CC2)cc1 | 14.5% | -27.4% | u | 7.8% | u
CCC(=O)Nc1nnc(-c2ccc(Cl)s2)o1 | 7.08µM* | 4.1% | -0.8% | 12.6µM* | -10.3%
Cc1c(CCC(=O)NC2CC2)c(=O)oc2cc(O)ccc12 | -15.4% | 18.3% | x | -12.1% | -13.2%
Cc1nn(Cc2ccc(F)cc2)c2sc(C(=O)Nc3nccs3)cc12 | 11.2µM* | 4.0% | -14.0% | u | 0.7%
Cc1ccc(C(=O)CNc2cccc(Cl)c2)cc1 | 3.3% | 2.4% | 22.4µM* | 27.1% | u
CN(C)CCCNc1ncnc2nc[nH]c12 | x | x | 0.1%[13.5 µM] | x | x
COc1ccc(-c2cc(C3C4C=CCCC4(C)C(=O)N3Cc3ccccc3)ccc2F)cc1 (stereo not drawn) | 10.0% | -28.1% | x | -1.7% | x

Screens: PubChem BioAssay, National Center for Advancing Translational Sciences (NCATS)
